Bioassay records as filed in PubChem BioAssay.
The list is not random: actives were taken first. Their share in the collection is about 18%.
LDHA block – LDHA (human) enzyme inhibition; P00338; purified LDHA, NADH/diaphorase-resazurin fluorescence; stronger effect = lower value; activity change, % (values are at about 110 or 230 µM); 480,000 compounds, 0.15% hits; in the data active = activity change below about -30%; inconclusive = mostly about -25% to -30%
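Remaining NADH was detected by diaphorase (0.133 mg/mL) converting 37 µM resazurin to fluorescent resorufin, read at 0 and 20 minutes. The preceding 5-minute room-temperature reaction used 2 nM LDHA, 0.2 mM sodium pyruvate and 0.06 mM NADH at pH 7.4.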
TDP1 cell noCPT – qHTS for Inhibitors of human tyrosyl-DNA phosphodiesterase 1 (TDP1): qHTS in cells in absence of CPT; DT40 Tdp1-/- hTDP1 cells, no CPT, ATP luminescence, 48 h; Potency, µM (top dose mostly 46.2 µM), most hits filed as inhibitors; 420,000 compounds, 15% hits; note: nearly all actives have a fitted effect of over 55% in size
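Compound effects on proliferation are scored in DT40 Tdp1-/-;hTDP1 cells in the absence of CPT. ATP levels (CellTiter-Glo luminescence) are recorded after a ≥48 hr, 37 °C incubation.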
IL1B secr inh – inflammasome signaling inhibition, IL-1 beta readout; THP-1 LPS/ATP IL-1B secretion, AlphaLISA, 16 h; stronger effect = lower value; activity change, % at 57.5 µM; 360,000 compounds, 4.7% hits; in the data active = activity change below about -50%; inconclusive = mostly about -30% to -49%
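Secreted IL-1B measured by AlphaLISA bead assay after 16 h compound exposure of THP-1 cells; compounds (final up to 57.5 uM) added 1 h before LPS (250 ng/mL) and ATP (1.25 mM) stimulation; lower signal means less secretion.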
TDP1 cell CPT – growth inhibition of DT40 Tdp1-/-;hTDP1 cells with camptothecin (screen for TDP1 inhibitors); chicken DT40 Tdp1-/-;hTDP1 cells + 20 nM CPT, ATP luminescence, 48 h; Potency, µM (series often up to 46.2 µM), most hits filed as inhibitors; 420,000 compounds, 12% hits; note: nearly all actives have a fitted effect of over 55% in size
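Chicken DT40 Tdp1-/- cells stably complemented with human TDP1 were seeded at 400 cells/well in medium containing 20 nM camptothecin, exposed to pin-transferred compounds, and grown at 37 °C for at least 48 hr. Viability was read as ATP luminescence.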
RORg inh – ROR gamma (mouse) transcription inhibition; P51450; Potency, µM (top dose mostly 53.6 µM), most hits filed as inhibitors; 310,000 compounds, 5.4% hits; Drosophila S2 Gal4-RORgamma UAS-luciferase reporter, 20 h; note: nearly all actives have a fitted effect of over 60% in size
Target sequence (P51450 whole entry, looked up, the tested form may be a part): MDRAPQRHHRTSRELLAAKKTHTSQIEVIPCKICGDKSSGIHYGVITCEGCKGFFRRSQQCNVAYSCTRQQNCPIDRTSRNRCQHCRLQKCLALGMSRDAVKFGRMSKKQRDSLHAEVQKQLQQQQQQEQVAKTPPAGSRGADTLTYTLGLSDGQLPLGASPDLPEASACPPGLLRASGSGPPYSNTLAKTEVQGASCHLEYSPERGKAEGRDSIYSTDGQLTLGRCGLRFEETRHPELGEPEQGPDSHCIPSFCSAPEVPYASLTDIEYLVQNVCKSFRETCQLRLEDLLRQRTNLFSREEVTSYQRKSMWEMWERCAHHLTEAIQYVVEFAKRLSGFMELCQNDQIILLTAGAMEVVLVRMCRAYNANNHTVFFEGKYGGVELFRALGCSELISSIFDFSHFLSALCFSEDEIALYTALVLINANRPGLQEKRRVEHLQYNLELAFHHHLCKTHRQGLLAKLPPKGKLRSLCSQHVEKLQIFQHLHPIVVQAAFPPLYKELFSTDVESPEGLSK
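Luciferase reporter read in Schneider cells carrying Gal4-RORγ (mouse) and UAS-Photinus luciferase; cells given compound 1 h before 700 uM copper sulfate induction, then incubated 20 h at ambient temperature.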
Gal4-VP16 FLuc – counter-screen for ROR gamma inhibitors: Gal4-VP16 reporter. Potency, µM (top dose mostly 53.6 µM), hits mostly inhibitors. 310,000 compounds, 3.5% hits. Drosophila S2 Gal4-VP16 UAS-luciferase, luminescence, 20 h;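 note: Gal4-VP16 expression switched on by copper sulfate through the metallothionein promoter; nearly all actives have a fitted effect of over 50% in size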
Of the large screens only hits and unclear results are named; the others gave an inactive call. Unless noted, calls come from the whole dose curve; as a rule, active = well fitted curve in the direction sought with a large enough effect; inconclusive = small, poorly fitted or top-dose-only effect, or another doubt; inactive = no such curve, though single readings can be large; an effect the other way counts as inactive or inconclusive.

COc1ccccc1-n1c(-c2cc(-c3ccc(F)cc3)n[nH]2)n[nH]c1=S	TDP1 cell noCPT inconclusive, RORg inh 7.9µM
CC(C)c1ccc(S(=O)(=O)N2CCN(C(=O)n3ccnc3)CC2)cc1	IL1B secr inh inconclusive, TDP1 cell CPT inconclusive (no result: RORg inh, Gal4-VP16 FLuc)
CCN(CC)CCn1c(SCC(=O)Nc2ccc3c(c2)CCC3)nc2ccccc2c1=O	TDP1 cell noCPT 2.3µM, IL1B secr inh inconclusive, TDP1 cell CPT inconclusive (no result: RORg inh, Gal4-VP16 FLuc)
COc1ccc(CNc2ncncc2-c2ccoc2)c(OC)c1	TDP1 cell noCPT inconclusive, TDP1 cell CPT 23µM (no result: LDHA block, IL1B secr inh)
O=c1cc(-c2ccccc2)oc2c1ccc1ccccc12	TDP1 cell noCPT inconclusive (no result: LDHA block, IL1B secr inh)
Cn1c(COc2ccc3c(c2)CCCC3)nnc1SCC(=O)N1CCN(c2ccccc2)CC1	none (no result: TDP1 cell noCPT, IL1B secr inh, TDP1 cell CPT, RORg inh, Gal4-VP16 FLuc)
COc1ccc(Cc2nc3c4c(ncn3n2)Oc2cc(O)ccc2C4c2ccccc2)cc1OC (stereo not drawn)	none (no result: TDP1 cell noCPT, IL1B secr inh, TDP1 cell CPT, RORg inh, Gal4-VP16 FLuc)
CC(C)(C)[C@H]1COC(=O)[C@@H](Cc2ccc(F)cc2)C/C=C\C[C@@H](CC(=O)N[C@@H](CO)Cc2ccccc2)C(=O)N1	TDP1 cell noCPT 18.4µM, TDP1 cell CPT inconclusive (no result: RORg inh, Gal4-VP16 FLuc)
COc1ccccc1-c1n[nH]c(=S)n1-c1ccccc1	RORg inh 11µM, Gal4-VP16 FLuc inconclusive
Cc1ccc(CN(C(=O)COc2cc(C)c(Cl)c(C)c2)c2ccccn2)o1	TDP1 cell noCPT 18µM, TDP1 cell CPT inconclusive (no result: IL1B secr inh, RORg inh, Gal4-VP16 FLuc)
CC1(C)Cc2c(sc(NC(=O)C(=O)NCCO)c2C#N)CO1	none (no result: TDP1 cell noCPT, IL1B secr inh, TDP1 cell CPT, RORg inh, Gal4-VP16 FLuc)
O=C(CN1CCCC(c2nc3ccccc3o2)C1)NCC(F)(F)F (stereo not drawn)	none (no result: TDP1 cell noCPT, IL1B secr inh, TDP1 cell CPT, RORg inh, Gal4-VP16 FLuc)
Cc1cc(NC(=O)CS(=O)(=O)c2cn(Cc3cccc(C(F)(F)F)c3)c3ccccc23)no1	TDP1 cell noCPT 21µM, TDP1 cell CPT inconclusive (no result: RORg inh, Gal4-VP16 FLuc)
CCC(C)NCCOCCOc1ccc(F)cc1 (stereo not drawn)	TDP1 cell CPT inconclusive
Cc1ccc(NC(=O)/C(C#N)=C/c2cc(C(C)(C)C)c(O)c(C(C)(C)C)c2)cc1C	none (no result: TDP1 cell noCPT, IL1B secr inh, TDP1 cell CPT, RORg inh, Gal4-VP16 FLuc)
COc1ccc(-c2n[nH]c(=S)n2-c2ccc3c(c2)OCCO3)cc1OC	none
CC(=O)c1cccc(NC(=O)COc2ccccc2C(=O)Nc2ccccc2)c1	TDP1 cell noCPT inconclusive, TDP1 cell CPT inconclusive (no result: IL1B secr inh, RORg inh, Gal4-VP16 FLuc)
O=C(COc1cccc2ccccc12)Nc1ccc(Cl)cc1C(=O)O	LDHA block inconclusive, TDP1 cell noCPT inconclusive, TDP1 cell CPT inconclusive
Cc1ccc(NC(=O)C(C)N(C)Cc2ccc3c(c2)OCCO3)cc1F (stereo not drawn)	none (no result: TDP1 cell noCPT, IL1B secr inh, TDP1 cell CPT, RORg inh, Gal4-VP16 FLuc)
COc1ccc(Nc2c3c(nc4ccc(NC(=O)c5cc(Cl)ccc5OC)cc24)CCCC3)cc1OC	TDP1 cell noCPT 0.82µM, TDP1 cell CPT 1.64µM (no result: IL1B secr inh, RORg inh, Gal4-VP16 FLuc)
Cc1ccnc(NC(c2ccccc2)c2ccc3cccnc3c2O)c1 (stereo not drawn)	TDP1 cell noCPT 20.6µM, TDP1 cell CPT inconclusive (no result: RORg inh, Gal4-VP16 FLuc)
COc1cccc(-c2ccc3ncnc(NCc4cnc(C)cn4)c3c2)c1	TDP1 cell noCPT 14.6µM, TDP1 cell CPT 23.1µM, Gal4-VP16 FLuc inconclusive (no result: LDHA block, IL1B secr inh)
Cc1ccc2nc(-c3cc(NC(=O)/C=C/c4ccccc4)ccc3Cl)oc2c1	TDP1 cell noCPT 16.4µM, TDP1 cell CPT 23.1µM (no result: IL1B secr inh, RORg inh, Gal4-VP16 FLuc)
CCc1ccc(NC(=S)N2CCN(S(=O)(=O)c3ccccc3)CC2)cc1	RORg inh 18µM, Gal4-VP16 FLuc inconclusive
COc1ccc(CN2CC3=C(C2=O)C(c2ccc(C)cc2)NC(=O)N3)cc1 (stereo not drawn)	none (no result: TDP1 cell noCPT, IL1B secr inh, TDP1 cell CPT, RORg inh, Gal4-VP16 FLuc)
Cc1ccc(C(=O)NCC(c2ccco2)N2CCCCC2)s1 (stereo not drawn)	TDP1 cell noCPT inconclusive, TDP1 cell CPT inconclusive (no result: RORg inh, Gal4-VP16 FLuc)
O=C(N/N=C/C=N/NC(=O)c1ccco1)c1ccco1	none
O=C(OCCCc1ccccc1)c1c2ccccc2cc2ccccc12	none (no result: TDP1 cell noCPT, IL1B secr inh, TDP1 cell CPT, RORg inh, Gal4-VP16 FLuc)
CN(C(=O)c1cccc(NC(=O)Cc2ccc(NC(=O)C3CCCN(C(=O)c4ccccc4)C3)cc2)c1)C1CCC1 (stereo not drawn)	TDP1 cell noCPT inconclusive, TDP1 cell CPT inconclusive (no result: RORg inh, Gal4-VP16 FLuc)
CCN1C(=O)/C(=C/c2ccc(C)o2)N(C)C1=S	RORg inh inconclusive, Gal4-VP16 FLuc 12.6µM
Cc1ccc(NC(=O)CSc2nc(-c3ccc(F)cc3)cc(C(F)(F)F)c2C#N)cc1	TDP1 cell CPT inconclusive (no result: IL1B secr inh, RORg inh, Gal4-VP16 FLuc)
COc1ccc(NC(=O)C2(C)Cc3c(-c4cccc(C(N)=O)c4)ccnc3O2)cc1 (stereo not drawn)	TDP1 cell noCPT 3.7µM, TDP1 cell CPT 3.7µM (no result: RORg inh, Gal4-VP16 FLuc)
COc1ccc2c(-c3ccc(S(N)(=O)=O)cc3)c(-c3ccc(S(C)(=O)=O)cc3)sc2c1	TDP1 cell noCPT inconclusive, TDP1 cell CPT 23.1µM (no result: RORg inh, Gal4-VP16 FLuc)
O=C(Nc1ccccc1)OCCOc1ccccc1Br	TDP1 cell CPT inconclusive
CCOC(=O)c1c(-c2cc(OC)c(OC)c(OC)c2)csc1NC(=O)c1ccccc1	TDP1 cell noCPT 18.4µM, TDP1 cell CPT inconclusive (no result: RORg inh, Gal4-VP16 FLuc)
CN(C)C(=O)CN1C(=O)NC2(CCCc3ccccc32)C1=O (stereo not drawn)	none
Cc1ccc(-c2csc(=Nc3ccccc3)n2Cc2ccc3c(c2)OCO3)cc1	TDP1 cell noCPT 9.2µM, TDP1 cell CPT 14.6µM (no result: IL1B secr inh, RORg inh, Gal4-VP16 FLuc)
COc1ccc(CN2CCC[C@]3(N[C@H](c4ccc(C)cc4)[C@@H]4C(=O)N(Cc5ccccc5)C(=O)[C@@H]43)C2=O)cc1	TDP1 cell noCPT inconclusive, TDP1 cell CPT inconclusive (no result: RORg inh, Gal4-VP16 FLuc)
N#C/C(=C/c1ccc(-c2ccccc2)cc1)C(=O)c1ccsc1	none (no result: TDP1 cell noCPT, IL1B secr inh, TDP1 cell CPT, RORg inh, Gal4-VP16 FLuc)
c1ccc(N2CCN(c3ncnc4sc5c(c34)CCC5)CC2)cc1	TDP1 cell noCPT 21µM, TDP1 cell CPT 21µM
Cc1ccc(S(=O)(=O)N(C)C)cc1NC(=O)COC(=O)/C(=C/c1ccc(F)cc1)c1cccs1	TDP1 cell noCPT 25.9µM, TDP1 cell CPT 13µM, RORg inh inconclusive
CCCCc1ccc(NC(=O)COC(=O)c2ccccc2OCC(=O)Nc2ccc(Br)cc2)cc1	TDP1 cell noCPT inconclusive, TDP1 cell CPT 11.2µM (no result: IL1B secr inh, RORg inh, Gal4-VP16 FLuc)
COc1ccc(OCCNC(=O)c2ccc3[nH]c(C)c(C)c3c2)cc1	none (no result: TDP1 cell noCPT, IL1B secr inh, TDP1 cell CPT, RORg inh, Gal4-VP16 FLuc)
COc1cccc(/C=N/NC(=O)c2c(C)nc3ccc(Cl)cn23)c1O	TDP1 cell noCPT 1µM, TDP1 cell CPT 0.92µM, RORg inh 3.2µM, Gal4-VP16 FLuc 4µM
